Binding signal data for 87 sequences are collected here from paper PMC10668032, “Altered binding affinity of SIX1-Q177R correlates with enhanced WNT5A and WNT pathway effector expression in Wilms tumor”.

The full ranking holds about 33,000 sequences; the median of “e-score” is about -0.05, and the highest 2% start at about 0.38. Only a selection was taken, and the highest values are over-represented in it overall.

For this assay, the target named is T1, SIX1-Q177R homeodomain (human, UniProt Q15475 108-198, Q177R).
T1 sequence: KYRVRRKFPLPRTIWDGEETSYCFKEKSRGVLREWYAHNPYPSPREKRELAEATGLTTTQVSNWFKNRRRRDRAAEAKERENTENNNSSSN
Description: universal protein binding microarray; Universal all-10-mer PBM (8x60K, AMADID 030236), 300 nM GST-tagged protein, Alexa Fluor 488 anti-GST; buffer, salt, pH and temperature not stated (as in Berger); high values mean tight binding. Conditions: protein: ivt; tags: N-terminal GST; dsDNA, one strand shown. The method, boiled down: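 Binding was expressed as 8-mer E-scores calculated with the Universal PBM Analysis Suite. The GST-tagged homeodomains, made by in vitro transcription/translation, were applied in duplicate at 300 nM final concentration to universal 'all 10-mer' protein binding microarrays (8×60K format).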
For GATAACAC, the binding signal stood at 0.4333 ± 0.00385 E-score.

For the sequence ACACCCAA, the binding signal came out at 0.4542 ± 0.000742 E-score. AGTGTGAT: the binding signal is 0.223 ± 0.0157 E-score. To CACCATTC belongs 0.23 ± 0.0429 E-score; to CTAGGACA, 0.162 ± 0.0316 E-score; to GCGTCCTA, 0.168 ± 0.0119 E-score.

As to CACACATG, the binding signal came to 0.165 ± 0.0245 E-score.

In the case of ATGCGGTG, the binding signal stood at 0.295 ± 0.0245 E-score. To GGAGTGCA belongs 0.17 ± 0.0126 E-score; to ATCGACCC, 0.163 ± 0.0642 E-score. Consider AAACACCC, for which the binding signal was 0.45 ± 0.00506 E-score. CGAAGTAC: the binding signal turned out to be 0.174 ± 0.00912 E-score. In the case of GCCCACAC, the binding signal was found to be 0.255 ± 0.0252 E-score. To GTGTAAAA belongs 0.401 ± 0.049 E-score; to ACTGGCAC, 0.152 ± 0.00487 E-score; to GGAGCACC, 0.268 ± 0.0396 E-score. To TACACCAA belongs 0.4751 ± 0.00401 E-score. To ACACCTAT belongs 0.448 ± 0.00643 E-score; to ACTCCGCG, 0.22 ± 0.00707 E-score; to CCCGCCCC, 0.1792 ± 0.00129 E-score. Regarding CCAGGTAC, the binding signal worked out at 0.2011 ± 0.000495 E-score.

For the sequence TCAGGGGA, the binding signal stood at 0.165 ± 0.0187 E-score.

In the case of AGTGTTAC, the binding signal turned out to be 0.387 ± 0.0129 E-score.

GTATCCAC: the binding signal stood at 0.287 ± 0.00341 E-score.

As to ATCTTACA, the binding signal worked out at 0.262 ± 0.0268 E-score. To CACGACTG belongs 0.19 ± 0.0173 E-score.

On to CCCCCCAG, for which the binding signal stood at 0.162 ± 0.0223 E-score. To AACACCTG belongs 0.44457 ± 0.000354 E-score. To AACGGAGT belongs 0.152 ± 0.031 E-score; to ACACCAAT, 0.473 ± 0.00609 E-score.

For CCTACTCC, the binding signal worked out at 0.179 ± 0.0115 E-score.

Turning to GCACACTA, the binding signal worked out at 0.2 E-score. To GGTTAACA belongs 0.224 ± 0.0235 E-score; to GAACCCCC, 0.244 ± 0.0572 E-score. To ACACTAGA belongs 0.318 ± 0.0323 E-score. Take GCCACACC: the binding signal was 0.367 ± 0.0389 E-score.

For the sequence AACACGAC, the binding signal was found to be 0.373 ± 0.0147 E-score. To GTCACCGA belongs 0.175 ± 0.0101 E-score; to CTAACACC, 0.478 ± 0.00653 E-score. To CGCCACCC belongs 0.19 ± 0.0435 E-score; to TAACACGA, 0.399 ± 0.00944 E-score. Turning to CACAGCCG, the binding signal came out at 0.208 ± 0.0273 E-score. To GACGATAC belongs 0.205 ± 0.0214 E-score. To TATACACA belongs 0.169 ± 0.034 E-score. To ACAAGTGT belongs 0.344 ± 0.0292 E-score; to CTCCCTAA, 0.165 ± 0.0334 E-score.

Turning to CGTGTCGC, the binding signal was found to be 0.44 ± 0.0199 E-score. To TGTTATAA belongs 0.267 ± 0.015 E-score; to AGTACCCC, 0.2867 ± 0.00256 E-score. As to ATGCACCC, the binding signal came to 0.19 ± 0.0233 E-score. To CACCGTGA belongs 0.277 E-score; to CACGCTGG, 0.159 ± 0.00563 E-score.

GGGTGCGA: the binding signal came to 0.181 ± 0.00744 E-score. Consider CACGACTC, for which the binding signal was found to be 0.304 ± 0.00378 E-score.

With CTGACTCC, the binding signal came out at 0.2326 ± 0.00123 E-score. CAACACGC: the binding signal turned out to be 0.363 ± 0.0087 E-score. To TACACTCA belongs 0.402 ± 0.0151 E-score; to CACTCTGC, 0.187 ± 0.0156 E-score.

CCAACACA: the binding signal worked out at 0.163 ± 0.0809 E-score. As for CGGTACAC, the binding signal turned out to be 0.4352 ± 0.00226 E-score. To CACTGAGG belongs 0.227 ± 0.0197 E-score; to GCACCTCA, 0.162 ± 0.0144 E-score; to TAAGGGTA, 0.163 ± 0.0467 E-score.

In the case of CCCGATTA, the binding signal was found to be 0.166 ± 0.0206 E-score. To AACACTAT belongs 0.295 ± 0.0435 E-score; to CACCTTAC, 0.248 ± 0.036 E-score; to CGCACCGC, 0.209 ± 0.0348 E-score.

On to CACGTCGA, for which the binding signal stood at 0.177 ± 0.0103 E-score. On to CACACAAC, for which the binding signal was determined as 0.153 ± 0.0694 E-score.

Turning to CACGACTA, the binding signal is 0.22 ± 0.0605 E-score. To AAGGTGTG belongs 0.369 ± 0.0137 E-score. To ACAGGGGT belongs 0.266 ± 0.0127 E-score. To CATTACAC belongs 0.452 ± 0.0182 E-score; to CACCTTGC, 0.258 ± 0.0162 E-score; to AGATGACA, 0.1652 ± 0.000311 E-score. As for CCCCTGCA, the binding signal came out at 0.17 ± 0.016 E-score. GGGTCGGA: the binding signal came to 0.227 ± 0.0525 E-score.

On to CGTATGAC, for which the binding signal is 0.199 ± 0.0291 E-score.

In the case of AGGGTATA, the binding signal came out at 0.199 ± 0.0079 E-score.

With GGGTATAC, the binding signal turned out to be 0.262 ± 0.00267 E-score. To ACACCTCG belongs 0.453 ± 0.00735 E-score; to AAAGGGTG, 0.317 ± 0.00321 E-score. Consider CACGGGCG, for which the binding signal stood at 0.204 ± 0.0346 E-score.

As to CTGACCCC, the binding signal is 0.283 ± 0.0439 E-score. To CGCGTATC belongs 0.155 ± 0.05 E-score; to GCACGACC, 0.255 ± 0.00765 E-score; to CAAAATAC, 0.162 ± 0.0251 E-score.
